This passage reports NP40-soluble protein abundance results from the supplement of paper PMC6411743.

± gives the standard deviation of the averaged measurements. Targets with the largest changes are over-represented here; the source holds about 5,400 in all.

Compound in the assay: Nc1nc2c(ncn2[C@@H]2O[C@H](COP(=O)(O)OP(=O)(O)OP(=O)(O)O)[C@@H](O)[C@H]2O)c(=O)[nH]1 [guanosine triphosphate]
The assay is described as follows: NP40-soluble protein abundance relative to vehicle (solubility fold change) (ratio); higher = more soluble protein in presence of GTP. The gist of the method:
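In three independent experiments, Jurkat crude lysate made by Dounce homogenisation was treated for 10 min at room temperature and then 3 min at 37 °C with eight concentrations ranging from 0.1 to 10 mM. It was then solubilised with 0.8% NP40 plus benzonase for 60 min at 4 °C and ultracentrifuged. The supernatant was TMT-labelled for LC-MS/MS, and each value is the fold change against the detergent-processed vehicle for the same replicate, using vsn-normalised intensities.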

Chain of UniProt Q15843 (Q15843 whole entry, one chain of several): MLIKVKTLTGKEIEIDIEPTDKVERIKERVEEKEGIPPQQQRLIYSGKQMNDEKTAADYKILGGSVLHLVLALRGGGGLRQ
Chain of UniProt Q32P51 (Q32P51 whole entry): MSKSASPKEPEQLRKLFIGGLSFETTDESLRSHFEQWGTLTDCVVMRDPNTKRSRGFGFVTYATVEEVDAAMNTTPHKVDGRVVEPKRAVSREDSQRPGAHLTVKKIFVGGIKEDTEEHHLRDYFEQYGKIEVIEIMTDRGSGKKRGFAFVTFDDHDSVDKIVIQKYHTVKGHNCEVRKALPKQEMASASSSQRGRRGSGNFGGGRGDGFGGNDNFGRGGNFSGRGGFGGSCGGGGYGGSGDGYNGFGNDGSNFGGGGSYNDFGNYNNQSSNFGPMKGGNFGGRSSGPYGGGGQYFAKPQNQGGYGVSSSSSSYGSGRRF
Chain of UniProt P61962 (P61962 whole entry): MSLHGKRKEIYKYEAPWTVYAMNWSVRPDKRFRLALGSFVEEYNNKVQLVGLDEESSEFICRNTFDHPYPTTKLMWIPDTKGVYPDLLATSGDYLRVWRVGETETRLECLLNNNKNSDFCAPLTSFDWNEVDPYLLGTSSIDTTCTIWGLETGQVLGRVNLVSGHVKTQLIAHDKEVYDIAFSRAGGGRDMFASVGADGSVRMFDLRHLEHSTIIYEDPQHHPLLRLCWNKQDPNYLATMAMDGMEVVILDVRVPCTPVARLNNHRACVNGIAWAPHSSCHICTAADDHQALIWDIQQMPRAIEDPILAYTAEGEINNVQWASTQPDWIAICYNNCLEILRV
Chain of UniProt Q13200 (Q13200 whole entry): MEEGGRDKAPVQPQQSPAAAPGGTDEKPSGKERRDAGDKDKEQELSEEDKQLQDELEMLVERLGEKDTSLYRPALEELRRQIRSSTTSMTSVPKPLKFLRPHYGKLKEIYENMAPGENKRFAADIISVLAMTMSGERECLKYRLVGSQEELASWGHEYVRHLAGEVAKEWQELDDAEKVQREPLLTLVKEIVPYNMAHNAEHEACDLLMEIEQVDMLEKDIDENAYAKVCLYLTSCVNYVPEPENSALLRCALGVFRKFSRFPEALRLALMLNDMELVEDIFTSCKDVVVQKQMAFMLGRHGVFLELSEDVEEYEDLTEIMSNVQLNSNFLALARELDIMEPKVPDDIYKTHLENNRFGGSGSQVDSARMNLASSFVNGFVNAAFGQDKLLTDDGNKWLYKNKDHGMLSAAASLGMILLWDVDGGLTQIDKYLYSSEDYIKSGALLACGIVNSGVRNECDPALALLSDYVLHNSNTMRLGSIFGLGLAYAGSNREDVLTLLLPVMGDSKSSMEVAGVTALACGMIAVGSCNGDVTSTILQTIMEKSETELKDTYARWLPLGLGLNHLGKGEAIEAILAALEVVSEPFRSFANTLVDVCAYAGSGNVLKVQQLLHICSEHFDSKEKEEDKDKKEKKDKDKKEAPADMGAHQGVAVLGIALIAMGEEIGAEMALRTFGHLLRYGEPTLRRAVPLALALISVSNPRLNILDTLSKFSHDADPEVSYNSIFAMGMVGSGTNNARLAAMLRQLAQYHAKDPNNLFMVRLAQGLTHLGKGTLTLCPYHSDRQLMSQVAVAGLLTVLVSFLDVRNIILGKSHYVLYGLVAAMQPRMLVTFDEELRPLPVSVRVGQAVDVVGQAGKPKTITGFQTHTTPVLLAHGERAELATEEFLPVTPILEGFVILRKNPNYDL
Chain of UniProt Q12788 (Q12788 whole entry): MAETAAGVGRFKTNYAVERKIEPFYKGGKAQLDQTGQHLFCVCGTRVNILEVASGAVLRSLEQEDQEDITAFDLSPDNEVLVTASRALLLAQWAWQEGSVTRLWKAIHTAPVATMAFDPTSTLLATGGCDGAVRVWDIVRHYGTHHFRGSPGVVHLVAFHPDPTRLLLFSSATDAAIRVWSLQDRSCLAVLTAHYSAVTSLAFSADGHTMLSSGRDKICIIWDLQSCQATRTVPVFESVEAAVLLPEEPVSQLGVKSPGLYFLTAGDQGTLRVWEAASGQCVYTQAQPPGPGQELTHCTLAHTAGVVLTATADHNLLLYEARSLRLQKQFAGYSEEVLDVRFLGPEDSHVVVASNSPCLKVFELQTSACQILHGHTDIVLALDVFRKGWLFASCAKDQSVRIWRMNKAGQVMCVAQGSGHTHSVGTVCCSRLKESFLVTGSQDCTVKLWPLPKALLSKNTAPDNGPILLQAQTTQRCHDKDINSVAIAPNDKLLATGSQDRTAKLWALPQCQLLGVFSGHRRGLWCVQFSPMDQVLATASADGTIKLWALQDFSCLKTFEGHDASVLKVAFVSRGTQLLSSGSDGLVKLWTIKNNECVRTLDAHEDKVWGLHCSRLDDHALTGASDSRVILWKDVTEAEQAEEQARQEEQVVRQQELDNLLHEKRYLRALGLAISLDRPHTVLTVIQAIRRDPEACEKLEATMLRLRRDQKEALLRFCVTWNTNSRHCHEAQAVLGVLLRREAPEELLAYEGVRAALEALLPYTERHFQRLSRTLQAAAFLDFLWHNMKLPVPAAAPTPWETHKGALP
Chain of UniProt P62995 (P62995 whole entry): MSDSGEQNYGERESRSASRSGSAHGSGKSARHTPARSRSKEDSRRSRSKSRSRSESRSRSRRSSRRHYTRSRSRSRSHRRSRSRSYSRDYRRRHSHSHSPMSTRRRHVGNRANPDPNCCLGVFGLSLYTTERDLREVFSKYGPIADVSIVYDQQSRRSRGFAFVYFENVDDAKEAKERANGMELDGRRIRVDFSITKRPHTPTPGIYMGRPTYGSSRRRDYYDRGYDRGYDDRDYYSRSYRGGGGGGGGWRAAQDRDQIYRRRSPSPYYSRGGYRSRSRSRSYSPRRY
Chain of UniProt Q15424 (Q15424 whole entry): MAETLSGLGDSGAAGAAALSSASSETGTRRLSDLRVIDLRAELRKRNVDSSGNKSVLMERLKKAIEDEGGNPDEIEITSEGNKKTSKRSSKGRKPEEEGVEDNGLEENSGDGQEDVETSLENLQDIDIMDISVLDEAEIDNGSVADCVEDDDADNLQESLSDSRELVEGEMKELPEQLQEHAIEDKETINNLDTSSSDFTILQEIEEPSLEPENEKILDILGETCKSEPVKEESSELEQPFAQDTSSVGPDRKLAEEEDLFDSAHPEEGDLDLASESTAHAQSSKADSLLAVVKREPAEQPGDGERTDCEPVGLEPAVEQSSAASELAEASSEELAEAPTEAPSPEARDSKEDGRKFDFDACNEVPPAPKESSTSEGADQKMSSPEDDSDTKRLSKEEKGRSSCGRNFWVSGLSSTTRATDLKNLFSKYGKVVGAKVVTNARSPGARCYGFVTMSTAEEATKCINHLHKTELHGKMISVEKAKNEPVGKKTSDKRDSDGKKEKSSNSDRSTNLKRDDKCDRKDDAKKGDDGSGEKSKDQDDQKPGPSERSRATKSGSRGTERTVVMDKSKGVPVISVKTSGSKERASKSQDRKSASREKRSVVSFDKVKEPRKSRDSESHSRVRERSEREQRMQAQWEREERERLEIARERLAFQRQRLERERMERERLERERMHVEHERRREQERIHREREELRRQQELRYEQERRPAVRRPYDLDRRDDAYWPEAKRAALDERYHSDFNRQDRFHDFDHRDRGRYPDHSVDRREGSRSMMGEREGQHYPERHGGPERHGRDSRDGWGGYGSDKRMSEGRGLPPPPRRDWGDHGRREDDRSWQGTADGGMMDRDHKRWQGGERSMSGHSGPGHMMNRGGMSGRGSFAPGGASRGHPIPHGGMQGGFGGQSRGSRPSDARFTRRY
Chain of UniProt Q10471 (Q10471 whole entry): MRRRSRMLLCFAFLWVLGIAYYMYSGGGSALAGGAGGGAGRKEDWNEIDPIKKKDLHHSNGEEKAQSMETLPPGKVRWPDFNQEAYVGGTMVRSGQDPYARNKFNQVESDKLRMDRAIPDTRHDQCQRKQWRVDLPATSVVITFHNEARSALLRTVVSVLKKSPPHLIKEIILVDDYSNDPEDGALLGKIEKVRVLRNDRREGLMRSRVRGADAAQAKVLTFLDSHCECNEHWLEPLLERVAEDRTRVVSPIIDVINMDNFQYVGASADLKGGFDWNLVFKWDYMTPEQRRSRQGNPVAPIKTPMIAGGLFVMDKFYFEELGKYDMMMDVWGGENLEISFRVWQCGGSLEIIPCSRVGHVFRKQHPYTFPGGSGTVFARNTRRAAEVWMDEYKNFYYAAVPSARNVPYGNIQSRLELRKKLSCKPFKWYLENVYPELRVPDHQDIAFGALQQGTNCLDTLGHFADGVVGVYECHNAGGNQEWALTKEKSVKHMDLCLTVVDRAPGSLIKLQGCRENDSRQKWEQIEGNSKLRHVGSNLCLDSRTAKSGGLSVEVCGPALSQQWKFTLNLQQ
Chain of UniProt Q16630 (Q16630 whole entry): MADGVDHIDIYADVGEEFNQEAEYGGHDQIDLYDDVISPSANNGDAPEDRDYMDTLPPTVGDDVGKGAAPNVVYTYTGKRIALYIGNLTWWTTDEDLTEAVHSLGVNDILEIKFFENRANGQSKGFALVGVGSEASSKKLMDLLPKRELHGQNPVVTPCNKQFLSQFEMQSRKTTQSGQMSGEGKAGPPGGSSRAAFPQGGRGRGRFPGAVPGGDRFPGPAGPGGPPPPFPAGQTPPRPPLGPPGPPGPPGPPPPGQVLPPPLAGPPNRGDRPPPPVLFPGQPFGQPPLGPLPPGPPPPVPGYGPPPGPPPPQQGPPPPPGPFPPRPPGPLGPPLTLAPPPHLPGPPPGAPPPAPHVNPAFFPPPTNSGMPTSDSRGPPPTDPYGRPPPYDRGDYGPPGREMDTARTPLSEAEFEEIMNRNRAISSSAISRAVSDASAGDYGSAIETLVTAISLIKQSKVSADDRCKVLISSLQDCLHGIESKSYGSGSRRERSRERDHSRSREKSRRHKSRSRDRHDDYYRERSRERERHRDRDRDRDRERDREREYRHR
Chain of UniProt Q86V88 (Q86V88 whole entry): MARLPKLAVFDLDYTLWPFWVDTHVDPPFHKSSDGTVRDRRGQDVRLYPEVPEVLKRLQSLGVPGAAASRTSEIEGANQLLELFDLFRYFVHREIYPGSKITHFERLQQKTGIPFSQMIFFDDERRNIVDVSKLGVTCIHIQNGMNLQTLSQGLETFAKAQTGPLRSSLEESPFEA

In the case of TBL3 (UniProt Q12788), the NP40-soluble protein abundance (concentration: 0.1mM) was 1.18 ± 0.1; the NP40-soluble protein abundance (concentration: 0.5mM) was 1.16 ± 0.14; the NP40-soluble protein abundance (concentration: 1mM) was 1.11 ± 0.058; the NP40-soluble protein abundance (concentration: 2mM) amounted to 1.36 ± 0.15; the NP40-soluble protein abundance (concentration: 4mM) came to 1.59 ± 0.19; the NP40-soluble protein abundance (concentration: 6mM) was determined as 1.65 ± 0.17. The NP40-soluble protein abundance runs as follows: (concentration: 8mM) 1.72 ± 0.21; (concentration: 10mM) 1.7 ± 0.26.

On to UniProt Q7KZN9|Q7KZN9-2, for which the NP40-soluble protein abundance was 1.07 ± 0.024 (concentration: 0.1mM); 1.05 ± 0.11 (concentration: 0.5mM); 0.98 ± 0.035 (concentration: 1mM); 0.961 ± 0.022 (concentration: 2mM); 0.939 ± 0.052 (concentration: 4mM); 0.924 ± 0.037 (concentration: 6mM). Also, the NP40-soluble protein abundance was found to be 0.907 ± 0.029 (concentration: 8mM) and 0.931 ± 0.042 (concentration: 10mM).

Take GALNT2 (UniProt Q10471): the NP40-soluble protein abundance is 1.02 ± 0.025 (concentration: 0.1mM); 0.97 ± 0.021 (concentration: 0.5mM); 0.9568 ± 0.0034 (concentration: 1mM); 0.917 ± 0.014 (concentration: 2mM); 0.928 ± 0.022 (concentration: 4mM); 0.901 ± 0.012 (concentration: 6mM). Moreover, the NP40-soluble protein abundance amounted to 0.927 ± 0.046 (concentration: 8mM) and 0.861 ± 0.052 (concentration: 10mM).

Take “Q5VWV2|Q8TEW0|Q8TEW0-11|Q8TEW0-2|Q8TEW0-4|Q8TEW0-5|Q8TEW0-8 (UniProt Q8TEW0)”: the NP40-soluble protein abundance runs as follows: (concentration: 0.1mM) 1.02 ± 0.11; (concentration: 0.5mM) 1.02 ± 0.084; (concentration: 1mM) 1.05 ± 0.098; (concentration: 2mM) 1.07 ± 0.089; (concentration: 4mM) 1.17 ± 0.14; (concentration: 6mM) 1.15 ± 0.14. For the same target, the NP40-soluble protein abundance reads like this: (concentration: 8mM) 1.2 ± 0.14; (concentration: 10mM) 1.19 ± 0.1.

HNRNPA1L2 (UniProt Q32P51): the NP40-soluble protein abundance is 1.34 ± 0.52 (concentration: 0.1mM); 1.32 ± 0.58 (concentration: 0.5mM); 1.8 ± 0.79 (concentration: 1mM); 1.49 ± 0.44 (concentration: 2mM); 1.47 ± 0.51 (concentration: 4mM); 1.67 ± 0.65 (concentration: 6mM). Also, the NP40-soluble protein abundance reads like this: (concentration: 8mM) 1.92 ± 0.8; (concentration: 10mM) 1.58 ± 0.35.

Take PSMD2 (UniProt Q13200): the NP40-soluble protein abundance reads like this: (concentration: 0.1mM) 1.03 ± 0.077; (concentration: 0.5mM) 1.1 ± 0.11; (concentration: 1mM) 1.01 ± 0.13; (concentration: 2mM) 1.08 ± 0.19; (concentration: 4mM) 1.06 ± 0.17; (concentration: 6mM) 1.08 ± 0.2. Besides, the NP40-soluble protein abundance was found to be 1.04 ± 0.16 (concentration: 8mM) and 1 ± 0.15 (concentration: 10mM).

For the target UniProt Q86V88|Q86V88-2, the NP40-soluble protein abundance (concentration: 0.1mM) came out at 0.975 ± 0.052; the NP40-soluble protein abundance (concentration: 0.5mM) came to 0.901 ± 0.079; the NP40-soluble protein abundance (concentration: 1mM) is 0.953 ± 0.11; the NP40-soluble protein abundance (concentration: 2mM) worked out at 0.872 ± 0.064; the NP40-soluble protein abundance (concentration: 4mM) turned out to be 0.869 ± 0.048; the NP40-soluble protein abundance (concentration: 6mM) was determined as 0.839 ± 0.089. The NP40-soluble protein abundance by setting is: (concentration: 8mM) 0.858 ± 0.058; (concentration: 10mM) 0.88 ± 0.078.

As for UniProt P61962, the NP40-soluble protein abundance (concentration: 0.1mM) came out at 1.02 ± 0.081; the NP40-soluble protein abundance (concentration: 0.5mM) is 1.08 ± 0.089; the NP40-soluble protein abundance (concentration: 1mM) is 0.988 ± 0.07; the NP40-soluble protein abundance (concentration: 2mM) turned out to be 1.04 ± 0.1; the NP40-soluble protein abundance (concentration: 4mM) was 1.02 ± 0.057; the NP40-soluble protein abundance (concentration: 6mM) was found to be 1.01 ± 0.092. Also, the NP40-soluble protein abundance is 0.946 ± 0.021 (concentration: 8mM) and 0.964 ± 0.03 (concentration: 10mM).

UniProt Q16630|Q16630-2: the NP40-soluble protein abundance (concentration: 0.1mM) amounted to 1.16 ± 0.012; the NP40-soluble protein abundance (concentration: 0.5mM) is 1.64 ± 0.098; the NP40-soluble protein abundance (concentration: 1mM) turned out to be 1.95 ± 0.22; the NP40-soluble protein abundance (concentration: 2mM) stood at 2.23 ± 0.3; the NP40-soluble protein abundance (concentration: 4mM) amounted to 2.49 ± 0.41; the NP40-soluble protein abundance (concentration: 6mM) was determined as 2.58 ± 0.45. For the same target, the NP40-soluble protein abundance (concentration: 8mM) turned out to be 2.71 ± 0.58 and the NP40-soluble protein abundance (concentration: 10mM) stood at 2.75 ± 0.56.

As to MBLAC2 (UniProt Q68D91), the NP40-soluble protein abundance worked out at 1.09 ± 0.12 (concentration: 0.1mM); 1.03 ± 0.1 (concentration: 0.5mM); 1 ± 0.11 (concentration: 1mM); 1.02 ± 0.13 (concentration: 2mM); 1.01 ± 0.11 (concentration: 4mM); 0.941 ± 0.13 (concentration: 6mM). The NP40-soluble protein abundance was 0.952 ± 0.097 (concentration: 8mM) and 0.929 ± 0.14 (concentration: 10mM).

Consider UniProt Q8N5G2, for which the NP40-soluble protein abundance (concentration: 0.1mM) was determined as 1.07 ± 0.1; the NP40-soluble protein abundance (concentration: 0.5mM) stood at 1.03 ± 0.089; the NP40-soluble protein abundance (concentration: 1mM) was 1.12 ± 0.15; the NP40-soluble protein abundance (concentration: 2mM) was found to be 1.3 ± 0.057; the NP40-soluble protein abundance (concentration: 4mM) is 1.26 ± 0.24; the NP40-soluble protein abundance (concentration: 6mM) stood at 1.16 ± 0.17. Further, the NP40-soluble protein abundance by setting is: (concentration: 8mM) 1.24 ± 0.21; (concentration: 10mM) 1.43 ± 0.25.

Consider UniProt Q15843|S4R3E9, for which the NP40-soluble protein abundance runs as follows: (concentration: 0.1mM) 1.1 ± 0.29; (concentration: 0.5mM) 0.839 ± 0.092; (concentration: 1mM) 1.25 ± 0.31; (concentration: 2mM) 0.955 ± 0.21; (concentration: 4mM) 1.09 ± 0.29; (concentration: 6mM) 0.994 ± 0.18. The NP40-soluble protein abundance turned out to be 1.11 ± 0.4 (concentration: 8mM) and 1.07 ± 0.25 (concentration: 10mM).

As to UniProt Q15424|Q15424-3|Q15424-4, the NP40-soluble protein abundance (concentration: 0.1mM) was 0.958 ± 0.048; the NP40-soluble protein abundance (concentration: 0.5mM) was 0.938 ± 0.052; the NP40-soluble protein abundance (concentration: 1mM) amounted to 1.04 ± 0.039; the NP40-soluble protein abundance (concentration: 2mM) came to 1.09 ± 0.081; the NP40-soluble protein abundance (concentration: 4mM) is 1.19 ± 0.066; the NP40-soluble protein abundance (concentration: 6mM) turned out to be 1.25 ± 0.041. The NP40-soluble protein abundance was found to be 1.38 ± 0.083 (concentration: 8mM) and 1.44 ± 0.083 (concentration: 10mM).

Turning to UniProt P62995|P62995-3, the NP40-soluble protein abundance (concentration: 0.1mM) came to 1.08 ± 0.077; the NP40-soluble protein abundance (concentration: 0.5mM) turned out to be 1.36 ± 0.24; the NP40-soluble protein abundance (concentration: 1mM) came out at 1.64 ± 0.54; the NP40-soluble protein abundance (concentration: 2mM) was 1.73 ± 0.47; the NP40-soluble protein abundance (concentration: 4mM) came out at 1.61 ± 0.64; the NP40-soluble protein abundance (concentration: 6mM) was 1.54 ± 0.58. For the same target, the NP40-soluble protein abundance (concentration: 8mM) came out at 1.54 ± 0.62 and the NP40-soluble protein abundance (concentration: 10mM) was found to be 1.41 ± 0.64.

Turning to UniProt Q49A26|Q49A26-3|Q49A26-4, the NP40-soluble protein abundance by setting is: (concentration: 0.1mM) 1.044 ± 0.0023; (concentration: 0.5mM) 1.06 ± 0.036; (concentration: 1mM) 1.15 ± 0.03; (concentration: 2mM) 1.27 ± 0.028; (concentration: 4mM) 1.52 ± 0.16; (concentration: 6mM) 1.72 ± 0.026. For the same target, the NP40-soluble protein abundance reads like this: (concentration: 8mM) 1.97 ± 0.078; (concentration: 10mM) 2.27 ± 0.094.
